Bioassay records as filed in PubChem.
mHTT-CaM PPI inh: mHTT-calmodulin interaction abrogation; AlphaScreen His-mHTT/GST-CaM binding, luminescence; P42858; inhibition, % at 15 µM; actives 3.6% (n = 190,000);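 also: 0% = both proteins with DMSO and 100% = one protein alone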
Pf apPOL inh: Pf-apPOL DNA polymerase inhibition | Recombinant Pf-apPOL, molecular beacon fluorescence, 1.5 h | inhibition, % at 10 µM | actives 0.25% (n = 210,000) | AID 1794808
Starred values were filed as active, the others as inactive; nt = no result given. Many of the other results were omitted from the sample, so hits are more common in it than they were. Rule as the data show it: active = inhibition above about 50%; inactive = the rest.

SMILES	mHTT-CaM PPI inh	Pf apPOL inh
CC(C)C1C(=O)N(Cc2cn(CC3CCCCC3)nn2)CCS(=O)(=O)N1Cc1ccc(-c2ccc(F)cc2)cc1 (stereo unspecified)	22	-5
O=C1Nc2ccc(Cl)cc2/C1=C/c1ccc(Cl)cc1	35	1
CCc1sc(C(C2C(=O)CC(C)(C)CC2=O)C2C(=O)CC(C)(C)CC2=O)cc1Br	25	nt
CC(=O)NC1=NC(=O)/C(=C/c2c(C)n(Cc3ccc(F)cc3)c3ccccc23)S1	100*	-3
COc1ccc(-c2noc(COc3ccc(Cl)cc3C)n2)cc1	-16	-11
O=C(C1CCN(c2cc(N3CCCCC3)ncn2)CC1)N1CCN(c2ccccc2)CC1	-5	-5
O=C(NCc1ccc(Cl)cc1)c1ccc(N2CC3CC(C2)c2cccc(=O)n2C3)c([N+](=O)[O-])c1 (stereo unspecified)	59*	-8
C(#Cc1ccccc1)CSc1nnc(SCC#Cc2ccccc2)s1	-10	-11
O=C(Cc1ccc(F)cc1)Nc1ncccn1	17	-3
Cn1c(SCC(=O)c2ccccc2)nnc1-c1ccc(NC(=O)c2ccccc2Cl)cc1	16	-5
COc1cc(C=C2SC(=NCC(=O)O)NC2=O)ccc1OCc1ccc(F)cc1	-1	-8
Cc1ccc(C)c(N2CCN(c3ncnc4c3nc3n4CCCC3)CC2)c1	19	-3
CCN(CC)CCC(c1ccc(N(C)C)cc1)c1c(OC)cc(OC)c2c1OC(=O)CC2c1ccc(N(C)C)cc1 (stereo unspecified)	101*	0
CC(=O)NC(c1ccc(N(C)C)cc1)c1cc(Cl)c2cccnc2c1O (stereo unspecified)	96*	-5
O=C(CN1CCN(c2ccc(Cl)cc2)CC1)Nc1ccc(Cl)c(C(F)(F)F)c1	51*	-2
CCCC(=O)NC(c1ccccc1)c1ccccc1	-11	3
CC(C)C1(CCNCc2ccc3c(c2)OCO3)CCOC(C)(C)C1 (stereo unspecified)	-2	-2
COc1ccccc1C1CC(c2ccc(I)cc2)Nc2ncnn21 (stereo unspecified)	41	-8
CCc1ccc(OCCNc2cc(N3CC(C)NC(C)C3)ccc2[N+](=O)[O-])cc1 (stereo unspecified)	100*	-1
O[C@H]1C[C@H](c2ccccc2)N(Cc2cccs2)C[C@@H]1n1cc(C2CC2)nn1	74*	-3
COc1ccc(-c2nnc(NC(=O)c3ccc(S(=O)(=O)N4CCOCC4)cc3)o2)cc1	6	-6
Cc1ccc2[nH]c3c(cc(NCCO)c4c(=O)c5ccccc5c(=O)c43)oc2c1	18	-3
Nc1sc(SCC(=O)NCc2ccc(F)cc2)nc1-c1ccccc1	91*	-3
OC(C#Cc1ccccc1)C#CC(O)(c1ccccc1)c1ccccc1 (stereo unspecified)	98*	4
Cc1ccccc1NC(=O)Cc1nc(-c2ccccc2)n[nH]1	4	-3
SMILES	mHTT-CaM PPI inh	Pf apPOL inh
CC(=O)c1sc(=S)n(CCc2ccc(Cl)cc2)c1C	nt	-10
O=[N+]([O-])c1cc(CN2CCC(c3ccccc3)C2)c(O)c2ncccc12 (stereo unspecified)	100*	-1
NC(=O)c1ccc(NC(=O)C2CC(=O)N(CCc3c[nH]c4ccc(Cl)cc34)C2)cc1 (stereo unspecified)	100*	1
CCN(CC)C(=O)CNC(=O)c1nn(-c2ccc(OC)c(Cl)c2)c(=O)c2ccccc12	56*	-3
COc1ncc(C(=O)NCc2ccc(Br)cc2)cn1	-5	-5
Cc1nc2ccc(N(C)C)cc2s1	13	-7
Nc1ccc(-c2nc3ccc(Oc4ccc5nc(-c6ccc(N)cc6)[nH]c5c4)cc3[nH]2)cc1	84*	-3
O=C(NCc1cccnc1)C(=O)NC1CCCC1	-1	-23
CC1(C)C2CCC1(C(=O)Nc1ccc(F)cc1)C(=O)C2=O (stereo unspecified)	-5	3
CCNC(=O)Nc1cccc(N2CCCN(Cc3ccc(F)cc3)C2=O)c1	1	-6
O=C1C(=O)N(Cc2csc(-c3ccc(Cl)cc3)n2)c2ccc(Br)cc21	46	0
CCn1c2ccccc2c2nnc(SCC(=O)Nc3ccc(C)c(Cl)c3)nc21	0	-8
O=C1NN(c2ccc(Cl)c(Cl)c2)C(=O)/C1=C/c1ccc(-c2cccc(C(=O)O)c2)o1	17	-4
CCCNC(=O)N1CCC(c2cc(=O)n3nccc3n2Cc2ccccc2)CC1	3	-2
CS(=O)(=O)c1ccccc1	-2	nt
C=CC(C)(C)OCC(O)CN1CCC(C)CC1 (stereo unspecified)	0	-2
Brc1ccc(C2Oc3ccccc3C3CC(c4cccs4)=NN32)o1 (stereo unspecified)	100*	-57
COc1ccc(-c2noc(-c3ccc(NCCC(C)C)nc3)n2)cc1	-8	-1
CC1=NN(c2ccccc2)C(=O)/C1=C/c1ccc(-c2ccc([N+](=O)[O-])cc2)o1	1	0
Cn1c(=O)[nH]c(=O)c2c1nc(N1CCOCC1)n2CC(O)COc1ccc(Cl)cc1Cl (stereo unspecified)	-3	-5
COCCNC(=O)N1CCc2[nH]nc(-c3ccccc3)c2C1	-4	-3
COc1ccc(-c2ncc(NC(=O)C(C)C)cn2)cc1	-3	0
Cc1nc2cccc(-c3cc(-c4ccccc4O)[nH]n3)c2o1	67*	-6
CN(C)C(=O)c1cc2c(s1)CCC(C(=O)NCc1ccccn1)C2 (stereo unspecified)	0	-9
CCCCOc1cccc(N=Cc2c(C)[nH]n(-c3ccccc3)c2=O)c1	34	8
SMILES	mHTT-CaM PPI inh	Pf apPOL inh
COc1ccc(-c2[nH]ncc2Oc2ccc(F)cc2)c(O)c1	44	0
O=S(=O)(c1ccccc1F)N1CCc2nc(-c3ccc(Cl)cc3)ncc2C1	-9	2
COc1cccc(C2CC(c3ccc(Br)cc3)Nc3ncnn32)c1OC (stereo unspecified)	51*	-8
O=C(NCc1ccccc1)C1CCCN(c2nnc3ccc(C(F)(F)F)cn23)C1 (stereo unspecified)	4	0
Cn1c(SCC(=O)c2ccc(O)cc2)nnc1-c1ccco1	-1	-3
O=C(O)c1cccc(N2C(=O)/C(=C/c3ccc([N+](=O)[O-])cc3)C=C2c2ccccc2)c1	18	3
COc1ccc(-c2csc(Nc3ccc(N(C)C)cc3)n2)cc1OC	97*	-1
COc1ccc([C@H]2C[C@H](n3cc(-c4ccc(F)cc4)nn3)[C@@H](O)CN2Cc2cccs2)cc1	63*	-3
Cc1ccc(Sc2c(C)nn(S(=O)(=O)c3ccccc3[N+](=O)[O-])c2C)cc1	50*	1
CC(C)C[C@@H](COCc1ccc(Cl)cc1)N1CCN(C(=O)c2ccc(C(F)(F)F)cc2)CCC1=O	99*	-1
COc1cccc(C2C=C(c3cccc(Br)c3)Nc3nnnn32)c1 (stereo unspecified)	-13	-6
OC1(C#CC#CC2(O)CCCCC2)CCCCC1	82*	0
CS(=O)(=O)N1CCC(C(=O)Nc2nnc(COc3ccccc3)o2)CC1	19	-6
COc1cc(/C=C2/C(=O)N(c3ccc(C)cc3)N=C2C)c([N+](=O)[O-])cc1OC	49	-7
N#C/C(=C\c1ccc(-c2ccc(Cl)cc2)o1)c1nn(CCO)c(N)c1C#N	54*	-14
Clc1ccc(OCCN2CCOCC2)cc1	5	82*
Cc1ccc(C(NC(=O)C(C)C)c2ccc3cccnc3c2O)cc1 (stereo unspecified)	100*	2
COc1cccc2cc(C(N)=O)c(=Nc3ccc(C(N)=O)cc3)oc12	-18	1
COc1cc(C=C2SC(=S)N(C(C(=O)O)C(C)C)C2=O)cc(OC)c1OC (stereo unspecified)	19	-76
COc1ccccc1CN1CCc2nc(Nc3ccc(F)cc3F)ncc2C1	22	-3
Cn1nc(-c2nc(-c3ccccc3F)no2)c2c1CCN(C(=O)c1ccc(C#N)cc1)C2	-7	-2
Oc1oc(-c2ccccc2)nc1C=Nc1ccc(Br)cc1Br	2	-4
